High-throughput results from PubChem BioAssay.
Compounds with a hit are over-represented: about 9.3% of the library has one in this group of screens.
NPC1 promoter act – activators of NPC1 promoter; Huh7 NPC1 promoter luciferase reporter, 24 h; Potency, µM (highest dose often 9.22 µM), inactives show at the top dose activation, usual class: activators; 2.4% of 320,000 active; AID 485313; also: % of control where 0% means no effect; nearly all actives have a fitted effect of over 60% in size
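Luminescence from an NPC1 promoter-driven luciferase reporter in stably transfected Huh7 cells was measured after 24 h compound treatment at 37 °C, followed by 10 min ambient incubation with luciferase detection reagent.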
ELG1 repair inh – ELG1-dependent DNA repair inhibition; HEK293T ELG1-luciferase reporter, luminescence, 16 h; DNA damage induced by 5-fluorouridine; Potency, µM (highest dose often 46.1 µM), for inactives: at the top dose activity change, negative = inhibition, hits mostly inhibitors; 2.3% of 330,000 active; AID 504467; also: % is scaled to controls: 0 for no effect and ±100 for the full control effect; nearly all actives have a fitted effect of over 55% in size
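Reporter activity after DNA damage by 5-fluorouridine is monitored. Compound-treated cells incubate 16 hr at 37 °C, then ONE-Glo is added for 30 min before luminescence reading.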
FLuc modulator – inhibits or activates purified firefly luciferase, miR-21 counter-screen; purified FLuc, Km substrates, luminescence inhibition; Potency, µM (top dose mostly 57.5 µM), without a hit: at the highest dose activity change, negative = inhibition, usual class: inhibitors; 6.9% of 360,000 active;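 also: plate controls were vehicle for no effect and reference inhibitor for full effect; nearly all actives have a fitted effect of over 55% in size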
Target sequence (P08659 whole entry, looked up): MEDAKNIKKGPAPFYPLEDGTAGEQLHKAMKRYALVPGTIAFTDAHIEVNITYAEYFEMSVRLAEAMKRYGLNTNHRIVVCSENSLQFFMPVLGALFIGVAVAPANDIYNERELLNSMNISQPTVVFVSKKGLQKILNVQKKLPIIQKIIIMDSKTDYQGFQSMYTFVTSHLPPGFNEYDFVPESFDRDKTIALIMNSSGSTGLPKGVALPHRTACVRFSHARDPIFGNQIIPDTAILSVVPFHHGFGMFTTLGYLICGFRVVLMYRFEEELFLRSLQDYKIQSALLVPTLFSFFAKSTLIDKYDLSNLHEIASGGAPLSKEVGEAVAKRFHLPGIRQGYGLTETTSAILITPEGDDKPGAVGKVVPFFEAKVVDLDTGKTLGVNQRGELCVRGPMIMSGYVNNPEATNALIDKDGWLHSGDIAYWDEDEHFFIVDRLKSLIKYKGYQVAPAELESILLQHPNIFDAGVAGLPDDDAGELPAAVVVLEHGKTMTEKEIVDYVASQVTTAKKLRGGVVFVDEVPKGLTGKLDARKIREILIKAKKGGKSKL
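Purified P. pyralis luciferase, 10 nM final, with Km-level 10 uM D-luciferin and 10 uM ATP in 50 mM Tris acetate pH 7.5, 10 mM Mg acetate, 0.01% Tween-20, 0.05% BSA; 6-point qHTS titration about 60 µM downward; luminescence read.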
Rab9 promoter act – activators of Rab9 promoter | 2.8% of 320,000 active | AID 485297 | Huh7 Rab9 promoter-luciferase reporter, luminescence, 24 h | Potency, µM (highest dose often 9.22 µM), inactives show at the top dose activation, negative = inhibition, usual class: activators; also: % of control where 0% means no effect; nearly all actives have a fitted effect of over 60% in size
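Cell-based reporter: Huh7 stable for Rab9 promoter-driven luciferase, plated in reduced-serum medium with 10% FBS at 1500 cells/well, compound-treated 24 h at 37 °C, luminescence read after 10 min reagent.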
ELG1 genotoxic – induces genotoxicity in HEK293T cells with luciferase-tagged ELG1; 1.3% of 330,000 active; Potency, µM (doses to about 46 µM), without a hit: at the highest dose activity change, positive = activation, actives largely listed as activators; HEK293T ELG1-luciferase reporter, luminescence, 16 h; AID 504466; also: % of control where 0% means no effect; nearly all actives have a fitted effect of over 60% in size
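HEK293T cells expressing luciferase-tagged ELG1 were treated with compound or DMSO for 16 hr at 37°C. Luciferase activity was then read after 30 min with ONE-Glo at room temperature; rising signal flags genetic stress.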
SMN2 splice up – increases expression of the SMN2 splice variant | 2.8% of 210,000 active | HEK293 SMN2-luciferase splicing reporter, luminescence, 30-36 h | AID 1458 | Potency, µM (highest dose often 46.1 µM), without a hit: at the highest dose activity change, positive = activation, most hits filed as activators; also: % of control where 0% means no effect; nearly all actives have a fitted effect of over 55% in size
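HEK293 cells carry an SMN2 minigene-luciferase reporter in which exon 7 inclusion puts luciferase in frame. Cells were seeded at 2000 cells/well, attached for 10-12 hours, then exposed to compounds for 30-36 hours at 37C before ONE-Glo luminescence.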
* hit, by the source's call; ? = inconclusive; nt = no result shown; [ ] = remark or other dose. Calls follow the shape of the dose curve; as a rule, active = well fitted curve in the direction sought with a large enough effect; inconclusive = small, poorly fitted or top-dose-only effect, or another doubt; inactive = no such curve, though single readings can be large; an effect the other way counts as inactive or inconclusive. Potency is read from the fitted curve at half-maximal effect.

SMILES	NPC1 promoter act	ELG1 repair inh	FLuc modulator	Rab9 promoter act	ELG1 genotoxic	SMN2 splice up
Cc1cc(=O)oc(C)c1C(=O)NCCC(C)C	0%	17%	8%	-2%	1%	8%
COCC(C)Nc1ncnc2c1cnn2-c1ccc(C)c(C)c1 (stereo unspecified)	nt	nt	6.7µM*	nt	nt	nt
NNC(=O)c1ccc(COc2ccc3c(c2)CCC3)cc1	?	?	?	?	-1%	?
O=C(Nc1ccc(F)cc1)C1CC(=O)N(Cc2ccco2)C1 (stereo unspecified)	-2%	3%	5%	1%	0%	nt
O=C(OCn1ncc(Br)c(Br)c1=O)c1ccc(F)cc1	-38%	?	-10%	-43%	?	-73%
CN(C)c1ccc(/C=N/NC(=O)c2ccco2)cc1	0.79µM*	?	2.7µM*	0.56µM*	4.1µM*	8.9µM*
O=C(Nc1ccccc1C(=O)NC1CCCCC1)c1ccccc1	-4%	?	-2%	-6%	?	nt
O=C(COC(=O)c1cccnc1Cl)NCC1CCCO1 (stereo unspecified)	-1%	6%	0%	-5%	0%	8%
CN(C)S(=O)(=O)c1ccc(C(=O)NCC(=O)Nc2ccc(F)c(F)c2)cc1	-3%	-7%	3%	-2%[1.84 µM]	0%	nt
O=C(CSc1n[nH]c(=O)[nH]c1=O)Nc1ccc2c(c1)C(=O)c1ccccc1C2=O	2%	?	?	-1%	4%	nt
O=C(c1cc(COc2ccc(F)cc2Cl)on1)N1C[C@H]2CC[C@H]1C2	?	?	13µM*	2.8µM*	?	nt
C/C(=N\NC(=O)c1c(Br)c(C)nn1C)c1cccc(NC(=O)c2ccccc2C)c1	2%	?	12µM*	-5%	1%	-3%
CCn1cc(Cl)c(C(=O)Nc2nccs2)n1	?	?	?	?	17%	nt
COc1cccc(/C=C/C(=O)N2CCN(S(=O)(=O)c3ccccc3)CC2)c1OC	3%	1%	-15%	-1%	-5%	nt
Fc1cccc(-c2cc3nc4c(c(NCc5ccco5)n3n2)CCCC4)c1	?	?	7.6µM*	?	17%	11µM*
O=c1[nH]c(N/N=C/c2ccccc2)nc2ccccc12	3.2µM*	?	6µM*	2.2µM*	2.3µM*	14µM*
Nc1nnc(-c2cccnc2)s1	0%	?	1%	2%	5%	?
COc1cc2c(cc1OC)C(c1ccc(-c3ccccc3Cl)o1)=NCC2	17%	?	2.1µM*	-2%	11%	-38%
COc1cc(SC)ccc1C(=O)Nc1ccccc1C#N	-1%	?	?	3%	9.2µM*	13µM*
Cc1ccccc1NC(=O)CSc1ccc(-c2ccc(-n3cccn3)cc2)nn1	-1%	4%	?	0%	19%	nt
COc1ccc(OCCn2c(NC(=O)c3ccco3)nc3ccccc32)cc1	9%	13µM*	?	7%	-15%	-12%
NC(N)=N/N=C/c1cc([N+](=O)[O-])ccc1O	0%	11%	-2%	-1%	2%	-5%
N#CCc1nc(CSc2nc3ccccc3o2)cs1	?	?	24µM*	?	?	4%
CCOC(=O)CNC(=O)O[C@@H]1C(=O)c2ccc(OC)cc2O[C@H]1c1ccc2c(c1)OCO2	nt	nt	nt	nt	nt	16%
CC(c1ccco1)N(C(=O)c1ccccc1F)c1ccccn1 (stereo unspecified)	-4%	13%	-2%	0%	-1%	7%
O=C(c1cc(-c2cccc(Cl)c2)on1)N1CCN(c2ccc(F)cc2)CC1	-4%	15%	1%	-1%	22%	nt
CCN(Cc1ccccc1)S(=O)(=O)c1ccc(C(=O)N2CCN(c3nc4ccccc4s3)CC2)cc1	-13%	12µM*	-7%	-24%	-8%	-68%
